# Data as given in PubChem BioAssay (NCATS).
# Unmarked numbers belong to inactive results. Inconclusive results are not listed. A call without a number means that no potency is given here. Calls of active or inactive are those of the source. Unless noted, calls follow the shape of the dose curve; as a rule, active = well fitted curve in the direction sought with a large enough effect in the repeat runs; inconclusive = weak or mixed curves; inactive = no such curve, though single readings can be large; an effect the other way counts as inactive or inconclusive.
# How the values were obtained:
# [1] = Validation qHTS assay for inhibitors of Activation Induced Cytidine Deaminase (AID): UDG Counterscreen signal (AID 1347427; active = well fitted curve in the direction sought with a large enough effect; an effect the other way counts as inactive or inconclusive)
# How it was run: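 Fluorescence at 560 nm excitation, 665 nm emission reports UDG signal after 250 mM NaOH (2x) addition and 30 min. Enzymes (AID 1 uM, UDG 2 U/mL, at 4/3x) preincubated 10 min with compound, then 4 h with 4x 250 nM DJC20/DJC23 substrate at room temperature.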
# [2] = molecular target: Single-stranded DNA cytosine deaminase (Homo sapiens) (UniProt Q9GZX7); test: Validation qHTS assay for inhibitors of Activation Induced Cytidine Deaminase (AID): AID signal (AID 1347429; active = well fitted curve in the direction sought with a large enough effect; an effect the other way counts as inactive or inconclusive)
# How it was run: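 Compounds (final up to 114 uM) preincubated with AID plus UDG; 250 nM DJC20/DJC23 substrate mix (4x stock) added, 4 hr at room temperature, then NaOH, 30 min. Read 1 fluorescence at 540 nm excitation, 590 nm emission.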
# [3] = molecular target: Calcium and integrin-binding protein 1 (Homo sapiens) (UniProt Q99828); test: Validation qHTS for Identification of Calcium Integrin Binding protein 1 (CIB1) Competitor (AID 1508618; active = well fitted curve in the direction sought with a large enough effect; an effect the other way counts as inactive or inconclusive)
# How it was run: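 CIB1-GST (1 uM final) in 5 mM HEPES pH 7.4, 125 mM NaCl, 5 mM CaCl2, 0.01% Tween20 was preincubated 15 min at room temperature with compound (up to 114 uM), then FITC-alphaIIb peptide (100 nM) added for 15 min; fluorescence polarization read.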
# Papain (Carica papaya) = Papain (Carica papaya) (UniProt P00784); test: Primary qHTS assay for inhibitors of the protease papain (AID 1645873; active = well fitted curve in the direction sought with a large enough effect; an effect the other way counts as inactive or inconclusive;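 also: papain turnover of Z-FR-AMC read as the AMC fluorescence gain over 10 min; series mostly up to about 50 µM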)
# [4] = molecular target: Calcium and integrin-binding protein 1 (Homo sapiens) (UniProt Q99828); test: Confirmatory qHTS for Identification of Calcium Integrin Binding Protein 1 (CIB1) Competitor (AID 1508617; active = well fitted curve in the direction sought with a large enough effect; an effect the other way counts as inactive or inconclusive; also: potency is read from the fitted curve at half-maximal effect; nearly all actives have a fitted effect of over 65% in size); conditions: CIB1 binding competition assay, biochemical qHTS
# How it was run: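 Fluorescence polarization competition: CIB1-GST (1 uM final) in 5 mM HEPES pH 7.4, 125 mM NaCl, 5 mM CaCl2, 0.01% Tween20 preincubated 15 min RT with compound (up to 114 uM), then FITC-alphaIIb peptide (100 nM) added, 15 min RT.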
# [5] = Counterscreen qHTS for small molecule stabilizers of the endoplasmic reticulum resident proteome: GLuc-NoTag assay (AID 1508627; active = well fitted curve in the direction sought with a large enough effect; an effect the other way counts as inactive or inconclusive; also: series mostly up to about 76 µM)
# How it was run: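 Counterscreen line: SH-SY5Y-GLuc-NoTag. Seed, 5 h; compound, 19 h; thapsigargin 100 nM, 4 h; 37C/5% CO2. Readout: secreted GLuc luminescence, coelenterazine 0.07x final, no lysis.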
# [6] = Confirmatory qHTS for small molecule stabilizers of the endoplasmic reticulum resident proteome: Secreted ER Calcium Modulated Protein (SERCaMP) assay (AID 1508628; active = well fitted curve in the direction sought with a large enough effect; an effect the other way counts as inactive or inconclusive; also: nearly all actives have a fitted effect of over 40% in size; also: potency is read from the fitted curve at half-maximal effect)
# How it was run: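 Reporter secretion upon ER calcium depletion (100 nM thapsigargin, 4 h, 37C) is measured as medium luminescence with coelenterazine, after 16 h compound pretreatment of SH-SY5Y-GLuc-SERCaMP cells; primary at three concentrations up to 38.3 uM, follow-up at 11 (up to 76.6 uM).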
# [7] = Cell Viability qHTS for small molecule stabilizers of the endoplasmic reticulum resident proteome (AID 1508629; active = well fitted curve in the direction sought with a large enough effect; an effect the other way counts as inactive or inconclusive;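 also: human SH-SY5Y neuroblastoma cells carrying the GLuc-SERCaMP reporter; compound exposure about 46 h in total before the viability read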); conditions: cell viability counter-screen, 100 nM thapsigargin for final 4 h
# [8] = molecular target: N-terminal Xaa-Pro-Lys N-methyltransferase 1 (Homo sapiens) (UniProt Q9BV86); test: Confirmatory qHTS for Inhibitors of N-terminal methyltransferase 1 (NTMT1): MTaseGlo Assay (AID 1645874; active = well fitted curve in the direction sought with a large enough effect; an effect the other way counts as inactive or inconclusive;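 also: luminescence from SAH made as NTMT1 methylates SPKRIA peptide using SAM; series mostly up to about 100 µM; nearly all actives have a fitted effect of over 65% in size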)
# How it was run: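 SPKRIA peptide at 1 uM was methylated by 125 nM NTMT1 using 100 uM SAM over 30 min at room temperature, following a 15 min compound preincubation. Product SAH was detected luminescently.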
# [9] = molecular target: Cytochrome P450 2D6 (Homo sapiens) (UniProt P10635); test: Cytochrome P450 family 2 subfamily D member 6 (CYP2D6) small molecule antagonists: luciferase biochemical (cell-free) qHTS assay (AID 1645840); also: nearly all actives have a fitted effect of over 55% in size; also: potency is read from the fitted curve at half-maximal effect; as to activity change, negative = inhibition: series mostly up to about 57 µM
# How it was run: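 P450-Glo CYP2D6 system: proluciferin substrate converted by enzyme to luciferin, read by luminescence proportional to activity. Enzyme-substrate mix with compound 10 min at room temperature, then NADPH regeneration 1 h before detection reagent.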
# [10] = Primary qHTS for small molecule stabilizers of the endoplasmic reticulum resident proteome: Secreted ER Calcium Modulated Protein (SERCaMP) assay (AID 1508630; active = well fitted curve in the direction sought with a large enough effect; an effect the other way counts as inactive or inconclusive)
# How it was run: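 The SH-SY5Y reporter protocol was run at 3 concentrations up to 38.3 uM (primary) or 11 concentrations (follow-up): 16 h compound, 100 nM thapsigargin for 4 h, then extracellular luciferase luminescence.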
# [11] = molecular target: Cytochrome P450 2C9 (Homo sapiens) (UniProt P11712); test: Cytochrome P450 family 2 subfamily C member 9 (CYP2C9) small molecule antagonists: luciferase biochemical (cell-free) qHTS assay (AID 1645842); also: nearly all actives have a fitted effect of over 55% in size; also: potency is read from the fitted curve at half-maximal effect; as to activity change, negative = inhibition: series mostly up to about 57 µM
# How it was run: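 P450-Glo CYP2C9 system: proluciferin substrate with enzyme in mix containing 0.4% BSA, 10 min at room temperature, then NADPH regeneration solution added and incubated 1 h at 37C. Detection reagent stopped reaction; luminescence read after 20 min as RLU.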
# [12] = molecular target: Cytochrome P450 3A4 (Homo sapiens) (UniProt P08684); test: Cytochrome P450 family 3 subfamily A member 4 (CYP3A4) small molecule antagonists: luciferase qHTS assay (AID 1645841); also: nearly all actives have a fitted effect of over 45% in size
# How it was run: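 P450-Glo CYP3A4 enzyme with proluciferin substrate preincubated 10 min with compound at room temperature, then NADPH regeneration 1 h. Luciferin detection reagent added for 20 min; luminescence recorded. Ketoconazole positive control.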
# Chain of Cytochrome P450 2C9 (Homo sapiens) (P11712 whole entry, looked up): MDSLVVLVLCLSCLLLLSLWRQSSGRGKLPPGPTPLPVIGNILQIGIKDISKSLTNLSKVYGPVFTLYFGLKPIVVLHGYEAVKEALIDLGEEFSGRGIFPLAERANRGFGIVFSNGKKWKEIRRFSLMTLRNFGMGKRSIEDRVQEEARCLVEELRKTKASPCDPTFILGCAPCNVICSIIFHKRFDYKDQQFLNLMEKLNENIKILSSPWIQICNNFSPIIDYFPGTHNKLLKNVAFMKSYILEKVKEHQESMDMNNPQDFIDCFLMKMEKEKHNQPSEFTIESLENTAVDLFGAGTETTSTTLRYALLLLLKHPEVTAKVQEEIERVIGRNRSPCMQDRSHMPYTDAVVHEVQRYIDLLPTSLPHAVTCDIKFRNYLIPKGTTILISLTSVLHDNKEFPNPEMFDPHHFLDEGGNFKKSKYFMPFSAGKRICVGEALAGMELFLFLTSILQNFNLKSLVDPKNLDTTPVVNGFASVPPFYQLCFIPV
# Chain of Cytochrome P450 2D6 (Homo sapiens) (P10635 whole entry, looked up): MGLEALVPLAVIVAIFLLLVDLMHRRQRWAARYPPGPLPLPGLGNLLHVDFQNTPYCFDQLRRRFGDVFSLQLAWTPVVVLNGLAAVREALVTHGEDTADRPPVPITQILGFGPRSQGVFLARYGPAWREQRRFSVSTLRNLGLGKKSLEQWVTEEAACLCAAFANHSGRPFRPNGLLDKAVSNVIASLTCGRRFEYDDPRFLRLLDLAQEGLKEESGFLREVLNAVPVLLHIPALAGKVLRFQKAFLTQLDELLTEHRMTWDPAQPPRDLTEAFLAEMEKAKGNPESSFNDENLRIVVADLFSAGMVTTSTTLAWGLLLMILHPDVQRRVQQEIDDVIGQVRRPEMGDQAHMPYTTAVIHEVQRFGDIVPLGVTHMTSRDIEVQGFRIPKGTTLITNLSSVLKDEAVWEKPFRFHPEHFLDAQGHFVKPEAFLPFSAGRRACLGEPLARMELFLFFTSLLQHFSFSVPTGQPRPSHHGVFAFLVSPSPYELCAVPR
# Chain of Cytochrome P450 3A4 (Homo sapiens) (P08684 whole entry, looked up): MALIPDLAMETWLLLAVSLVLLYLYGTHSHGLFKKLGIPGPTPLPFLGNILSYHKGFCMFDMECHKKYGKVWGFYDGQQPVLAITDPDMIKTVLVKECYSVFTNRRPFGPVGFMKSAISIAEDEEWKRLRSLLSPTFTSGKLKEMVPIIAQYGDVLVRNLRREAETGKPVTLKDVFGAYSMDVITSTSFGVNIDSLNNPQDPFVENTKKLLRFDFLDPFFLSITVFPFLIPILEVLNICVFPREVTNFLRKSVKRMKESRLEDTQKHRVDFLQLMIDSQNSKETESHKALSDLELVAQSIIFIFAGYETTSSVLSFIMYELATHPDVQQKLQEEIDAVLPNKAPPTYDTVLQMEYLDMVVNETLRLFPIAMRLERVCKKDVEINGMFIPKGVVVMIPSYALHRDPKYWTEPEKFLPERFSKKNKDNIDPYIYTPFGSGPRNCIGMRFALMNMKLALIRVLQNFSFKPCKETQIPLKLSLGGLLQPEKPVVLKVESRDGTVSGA
# Chain of Calcium and integrin-binding protein 1 (Homo sapiens) (Q99828 whole entry, looked up): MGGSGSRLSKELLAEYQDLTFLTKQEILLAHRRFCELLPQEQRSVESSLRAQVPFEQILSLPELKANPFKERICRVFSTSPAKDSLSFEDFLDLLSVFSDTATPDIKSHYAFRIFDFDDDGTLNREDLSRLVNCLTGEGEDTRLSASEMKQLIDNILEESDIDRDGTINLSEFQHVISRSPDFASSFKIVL
# Chain of N-terminal Xaa-Pro-Lys N-methyltransferase 1 (Homo sapiens) (Q9BV86 whole entry, looked up): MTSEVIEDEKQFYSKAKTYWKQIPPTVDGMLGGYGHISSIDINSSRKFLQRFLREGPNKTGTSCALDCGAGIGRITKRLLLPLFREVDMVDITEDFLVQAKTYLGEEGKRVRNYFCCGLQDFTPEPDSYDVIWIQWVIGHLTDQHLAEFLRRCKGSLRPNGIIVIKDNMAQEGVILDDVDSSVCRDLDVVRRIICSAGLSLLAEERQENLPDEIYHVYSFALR
# Chain of Papain (Carica papaya) (P00784 whole entry, looked up): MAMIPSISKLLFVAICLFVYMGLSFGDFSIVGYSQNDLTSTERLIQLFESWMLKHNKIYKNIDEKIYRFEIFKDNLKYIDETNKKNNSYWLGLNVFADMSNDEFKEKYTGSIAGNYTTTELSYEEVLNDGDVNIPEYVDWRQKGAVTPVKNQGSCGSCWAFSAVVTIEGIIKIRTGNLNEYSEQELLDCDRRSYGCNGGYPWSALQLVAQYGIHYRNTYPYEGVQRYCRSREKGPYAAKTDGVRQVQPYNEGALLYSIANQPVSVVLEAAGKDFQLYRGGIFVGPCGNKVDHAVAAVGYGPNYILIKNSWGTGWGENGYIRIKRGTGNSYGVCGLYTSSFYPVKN
# Chain of Single-stranded DNA cytosine deaminase (Homo sapiens) (Q9GZX7 whole entry, looked up): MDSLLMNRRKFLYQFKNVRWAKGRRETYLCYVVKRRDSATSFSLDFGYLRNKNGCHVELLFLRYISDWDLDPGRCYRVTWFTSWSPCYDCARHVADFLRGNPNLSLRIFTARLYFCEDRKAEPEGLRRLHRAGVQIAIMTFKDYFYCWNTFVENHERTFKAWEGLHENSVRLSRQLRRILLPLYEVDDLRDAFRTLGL
compound,measurement,setting,value
Oc1ccc(/C=C/c2cc(O)cc(O)c2)cc1,outcome,[1],inactive
same,outcome,[2],inactive
same,outcome,[3],inactive
same,outcome,Papain (Carica papaya),inactive
O=C1c2ccccc2C(=O)c2c1ccc(O)c2O,Potency,[4],17.8 µM (active)
C[C@@](Cc1ccc(O)c(O)c1)(NN)C(=O)O,outcome,[5],inactive
same,Potency,[6],inactive
same,max response,[7],-4.61%
Cc1cc(-c2ccc(N=Nc3ccc4c(S(=O)(=O)O)cc(S(=O)(=O)O)c(N)c4c3O)c(C)c2)ccc1N=Nc1ccc2c(S(=O)(=O)O)cc(S(=O)(=O)O)c(N)c2c1O,Potency,[6],31.6 µM (active)
COc1cc(C)c(/C=C/C(C)=C/C=C/C(C)=C/C(=O)O)c(C)c1C,outcome,[8],inactive
CN1C(=O)OC(C)(C)C1=O,Potency,[9],inactive
N[C@H](CC(=O)O)C(=O)O,outcome,[10],inactive
CC(C)[C@@H]1CC[C@@H](C)C[C@H]1OC(=O)c1ccccc1O,Potency,[9],inactive
same,Potency,[11],inactive
CCCOc1cc(N)ccc1C(=O)OCCN(CC)CC,Potency,[9],3.38 µM (active)
O=P(O)(O)OP(=O)(O)O,Potency,[9],inactive
CCCCCCCCCCCCCCCCCC[N+](C)(C)CCC[Si](OC)(OC)OC,Potency,[9],15.1 µM (active)
same,Potency,[11],inactive
CCN1C(=O)NC(c2ccccc2)C1=O (configuration not stated),Potency,[9],inactive
N#Cc1ccc2c(c1)N(CCCN1CCC(O)CC1)c1ccccc1S2,outcome,[10],inactive
S=C=Nc1ccc(N=C=S)cc1,Potency,[9],inactive
same,Potency,[11],inactive
CC(=O)Oc1cc(C(F)(F)F)ccc1C(=O)O,Potency,[9],inactive
same,outcome,[12],inactive
CCCC(=O)O,Potency,[9],inactive
same,Potency,[11],inactive
CN(C)c1ccc(C(=C2C=CC(=[N+](C)C)C=C2)c2c(O)c(S(=O)(=O)[O-])cc3cc(S(=O)(=O)O)ccc23)cc1,Potency,[9],15.1 µM (active)
CC(C)=CCC/C(C)=C/CC/C(C)=C/CC/C=C(\C)CC/C=C(\C)CCC=C(C)C,Potency,[9],inactive
Cc1ncc(C[n+]2csc(CCO)c2C)c(N)n1,Potency,[9],inactive
same,outcome,[12],inactive
same,Potency,[11],inactive
O=C(O)Cc1nn(Cc2ccc(Br)cc2F)c(=O)c2ccccc12,outcome,[10],inactive
O=S(=O)(O)CC(S)CS (configuration not stated),Potency,[9],inactive
CCC(C)[C@@H](N)C(=O)O (some centres not stated),outcome,[10],inactive
Oc1cc(O)cc(O)c1,Potency,[9],inactive
same,Potency,[11],inactive
COC(=O)CCC[N+](C)(C)C,Potency,[9],inactive
same,Potency,[11],inactive
Nc1nc(=O)n([C@@H]2CS[C@H](CO)O2)cc1F,Potency,[9],inactive
same,Potency,[11],inactive
N=C(N)n1cccn1,Potency,[9],inactive
same,outcome,[12],inactive
same,Potency,[11],inactive
O=C(OCc1ccccc1)c1cccnc1,Potency,[9],inactive
Cc1cccc(C)c1NC(=O)C1CCCCN1C (configuration not stated),Potency,[9],9.52 µM (active)
same,Potency,[11],inactive
CC/C=C\C/C=C\C/C=C\CCCCCCCC(=O)O,"activity change, negative = inhibition",[10],-26.6% [at 3.88 µM]
O=C(O)c1ccc(NC2OC[C@@H](O)[C@H](O)[C@H]2O)cc1 (some centres not stated),outcome,[10],inactive
O=C1CCC(c2ccccc2)(C2CCN(Cc3ccccc3)CC2)C(=O)N1 (configuration not stated),outcome,[10],inactive
CC12CCC(C[N+](C)(CCC[N+](C)(C)C)C1)C2(C)C (configuration not stated),Potency,[9],inactive
same,Potency,[11],inactive
NC(=O)c1ccc[n+]([C@@H]2O[C@H](COP(=O)([O-])OP(=O)(O)OC[C@H]3O[C@@H](n4cnc5c(N)ncnc54)[C@H](O)[C@@H]3O)[C@@H](O)[C@H]2O)c1,outcome,[10],inactive
CC/C=C\C/C=C\C/C=C\C/C=C\C/C=C\C/C=C\CCC(=O)O,outcome,[10],inactive
CCCc1ccc(C(=O)O)cc1,Potency,[9],inactive
same,Potency,[11],inactive
CCC(Cc1c(I)cc(I)c(O)c1I)C(=O)O (configuration not stated),Potency,[9],inactive
same,Potency,[11],10.7 µM (active)
CC(CC=O)CCCC(C)(C)O (configuration not stated),Potency,[9],inactive
CCCCC(O)c1ccccc1 (configuration not stated),Potency,[9],inactive
NC(=S)N=Nc1ccc(NN=C(N)N)cc1,Potency,[9],10.7 µM (active)
same,outcome,[12],inactive
same,Potency,[11],15.1 µM (active)
CCOc1ccc(S(=O)(=O)O)c2cccnc12,Potency,[9],inactive
same,Potency,[11],inactive
C=CC1=C(C(=O)O)N2C(=O)[C@@H](NC(=O)/C(=N\O)c3csc(N)n3)[C@H]2SC1 (stereo in doubt),Potency,[9],inactive
same,outcome,[12],inactive
same,Potency,[11],inactive
